The supplement of paper PMC11732987, “Enantioselective OTUD7B fragment discovery through chemoproteomics screening and high-throughput optimisation” (Communications Chemistry, 2025)

How the values were obtained:
Test in all cases: log2 ratio of Biotin-Ahx-Ub-VS probe labelling (fragment/DMSO); higher = less target engagement (more negative = stronger competition), active = hit call of the paper (q ≤ 0.05, log2 ratio ≤ -1)
Details in all cases: compound concentration: 200 uM; treatment time: 3 h
USP42 = target: T1, USP42 (UniProt Q9H9J4)
T1 sequence (whole entry): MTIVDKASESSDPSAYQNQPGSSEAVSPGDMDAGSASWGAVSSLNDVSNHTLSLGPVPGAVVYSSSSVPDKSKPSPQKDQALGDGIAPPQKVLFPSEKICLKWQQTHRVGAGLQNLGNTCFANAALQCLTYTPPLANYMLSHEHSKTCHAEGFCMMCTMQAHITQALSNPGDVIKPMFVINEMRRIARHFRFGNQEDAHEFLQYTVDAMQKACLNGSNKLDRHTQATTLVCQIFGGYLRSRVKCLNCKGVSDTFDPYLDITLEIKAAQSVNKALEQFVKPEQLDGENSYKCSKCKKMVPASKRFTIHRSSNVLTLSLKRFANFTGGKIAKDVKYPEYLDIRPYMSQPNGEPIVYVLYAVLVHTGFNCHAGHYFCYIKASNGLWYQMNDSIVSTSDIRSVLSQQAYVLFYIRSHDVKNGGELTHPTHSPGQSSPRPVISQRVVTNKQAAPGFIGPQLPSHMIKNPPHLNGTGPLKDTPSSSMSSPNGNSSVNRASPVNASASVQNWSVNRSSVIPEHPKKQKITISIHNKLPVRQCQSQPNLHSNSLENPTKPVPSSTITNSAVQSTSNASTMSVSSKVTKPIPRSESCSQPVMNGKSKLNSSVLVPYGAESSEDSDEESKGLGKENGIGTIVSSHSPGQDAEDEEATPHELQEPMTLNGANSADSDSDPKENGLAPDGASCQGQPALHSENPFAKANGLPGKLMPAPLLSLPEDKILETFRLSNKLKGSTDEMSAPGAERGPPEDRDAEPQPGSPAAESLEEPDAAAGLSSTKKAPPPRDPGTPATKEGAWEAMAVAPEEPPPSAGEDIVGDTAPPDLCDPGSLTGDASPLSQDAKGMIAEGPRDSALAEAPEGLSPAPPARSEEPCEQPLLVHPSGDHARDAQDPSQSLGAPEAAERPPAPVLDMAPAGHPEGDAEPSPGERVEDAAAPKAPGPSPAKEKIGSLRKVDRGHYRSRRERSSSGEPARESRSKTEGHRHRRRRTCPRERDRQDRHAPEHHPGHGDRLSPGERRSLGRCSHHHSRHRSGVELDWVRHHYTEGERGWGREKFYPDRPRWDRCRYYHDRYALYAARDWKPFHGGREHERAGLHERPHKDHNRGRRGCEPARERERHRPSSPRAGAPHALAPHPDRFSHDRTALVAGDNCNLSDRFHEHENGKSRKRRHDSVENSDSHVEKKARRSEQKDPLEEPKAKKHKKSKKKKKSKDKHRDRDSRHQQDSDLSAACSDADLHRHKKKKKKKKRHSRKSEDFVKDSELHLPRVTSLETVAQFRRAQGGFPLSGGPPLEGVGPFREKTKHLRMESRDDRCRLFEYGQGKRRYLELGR
Method in brief: (§1)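 Triplicate samples of HEK293T lysate, 495 µg each, received fragment at 200 µM or vehicle for 3 h, followed by Biotin-Ahx-Ub-VS (0.5 µM final) for 1 h. After NeutrAvidin enrichment of labelled DUBs and LysC/trypsin digestion, peptides were run by diaPASEF LC-MS/MS. The values are average log2 fragment/vehicle ratios from global-median-normalised Spectronaut label-free quantities, tested by unpaired t-test on proteins having ≥2 unique peptides.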

USP46 = USP46 (UniProt P62068)
USP46, sequence (P62068 whole entry): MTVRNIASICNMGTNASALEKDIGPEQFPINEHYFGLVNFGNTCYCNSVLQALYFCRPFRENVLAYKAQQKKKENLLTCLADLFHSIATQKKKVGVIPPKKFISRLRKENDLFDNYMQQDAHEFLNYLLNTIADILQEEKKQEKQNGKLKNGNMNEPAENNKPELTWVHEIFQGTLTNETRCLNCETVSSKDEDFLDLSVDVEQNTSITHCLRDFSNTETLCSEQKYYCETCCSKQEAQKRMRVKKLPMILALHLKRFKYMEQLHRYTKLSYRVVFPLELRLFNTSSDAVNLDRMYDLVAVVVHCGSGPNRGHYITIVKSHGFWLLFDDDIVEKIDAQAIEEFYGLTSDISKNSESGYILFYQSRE
Method in brief: as §1

USP47 = target: T2, USP47 (UniProt Q96K76)
T2 sequence (whole entry): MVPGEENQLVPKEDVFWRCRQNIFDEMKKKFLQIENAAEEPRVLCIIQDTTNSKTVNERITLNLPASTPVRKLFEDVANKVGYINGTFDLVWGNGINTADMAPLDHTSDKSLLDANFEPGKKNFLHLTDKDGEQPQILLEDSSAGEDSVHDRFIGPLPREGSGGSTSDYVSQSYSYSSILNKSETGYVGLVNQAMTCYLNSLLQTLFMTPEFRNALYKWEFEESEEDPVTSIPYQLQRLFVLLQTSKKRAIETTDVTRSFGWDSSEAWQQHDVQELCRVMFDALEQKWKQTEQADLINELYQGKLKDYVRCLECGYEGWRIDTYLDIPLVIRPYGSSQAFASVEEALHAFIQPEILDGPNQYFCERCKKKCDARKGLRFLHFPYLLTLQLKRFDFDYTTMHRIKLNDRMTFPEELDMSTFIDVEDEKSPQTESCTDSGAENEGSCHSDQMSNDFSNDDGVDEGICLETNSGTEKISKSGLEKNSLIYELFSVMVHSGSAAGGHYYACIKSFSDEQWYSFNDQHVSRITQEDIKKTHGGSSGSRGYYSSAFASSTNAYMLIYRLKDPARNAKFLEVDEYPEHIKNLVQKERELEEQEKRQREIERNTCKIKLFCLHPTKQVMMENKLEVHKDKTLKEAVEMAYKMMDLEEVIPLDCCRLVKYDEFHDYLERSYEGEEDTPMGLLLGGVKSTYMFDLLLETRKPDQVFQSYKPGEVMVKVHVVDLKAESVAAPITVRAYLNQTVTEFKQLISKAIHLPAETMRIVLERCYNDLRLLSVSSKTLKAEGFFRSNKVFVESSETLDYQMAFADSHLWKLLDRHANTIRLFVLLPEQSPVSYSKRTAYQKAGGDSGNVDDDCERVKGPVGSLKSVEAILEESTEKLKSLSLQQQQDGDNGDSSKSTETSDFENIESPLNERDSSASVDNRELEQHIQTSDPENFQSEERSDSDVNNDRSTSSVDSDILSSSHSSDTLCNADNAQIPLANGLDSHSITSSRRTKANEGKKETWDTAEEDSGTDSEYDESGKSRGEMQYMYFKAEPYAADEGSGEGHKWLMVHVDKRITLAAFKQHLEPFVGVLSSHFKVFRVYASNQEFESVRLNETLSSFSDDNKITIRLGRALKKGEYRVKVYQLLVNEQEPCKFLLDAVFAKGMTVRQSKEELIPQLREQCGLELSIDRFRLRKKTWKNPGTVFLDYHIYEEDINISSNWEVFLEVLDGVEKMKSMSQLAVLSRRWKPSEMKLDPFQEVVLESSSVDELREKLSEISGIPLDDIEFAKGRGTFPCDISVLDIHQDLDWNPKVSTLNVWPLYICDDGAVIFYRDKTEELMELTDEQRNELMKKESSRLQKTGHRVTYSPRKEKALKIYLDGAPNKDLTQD
Method in brief: as §1

USP48 = target: T3, USP48 (UniProt Q86UV5)
T3 sequence (whole entry): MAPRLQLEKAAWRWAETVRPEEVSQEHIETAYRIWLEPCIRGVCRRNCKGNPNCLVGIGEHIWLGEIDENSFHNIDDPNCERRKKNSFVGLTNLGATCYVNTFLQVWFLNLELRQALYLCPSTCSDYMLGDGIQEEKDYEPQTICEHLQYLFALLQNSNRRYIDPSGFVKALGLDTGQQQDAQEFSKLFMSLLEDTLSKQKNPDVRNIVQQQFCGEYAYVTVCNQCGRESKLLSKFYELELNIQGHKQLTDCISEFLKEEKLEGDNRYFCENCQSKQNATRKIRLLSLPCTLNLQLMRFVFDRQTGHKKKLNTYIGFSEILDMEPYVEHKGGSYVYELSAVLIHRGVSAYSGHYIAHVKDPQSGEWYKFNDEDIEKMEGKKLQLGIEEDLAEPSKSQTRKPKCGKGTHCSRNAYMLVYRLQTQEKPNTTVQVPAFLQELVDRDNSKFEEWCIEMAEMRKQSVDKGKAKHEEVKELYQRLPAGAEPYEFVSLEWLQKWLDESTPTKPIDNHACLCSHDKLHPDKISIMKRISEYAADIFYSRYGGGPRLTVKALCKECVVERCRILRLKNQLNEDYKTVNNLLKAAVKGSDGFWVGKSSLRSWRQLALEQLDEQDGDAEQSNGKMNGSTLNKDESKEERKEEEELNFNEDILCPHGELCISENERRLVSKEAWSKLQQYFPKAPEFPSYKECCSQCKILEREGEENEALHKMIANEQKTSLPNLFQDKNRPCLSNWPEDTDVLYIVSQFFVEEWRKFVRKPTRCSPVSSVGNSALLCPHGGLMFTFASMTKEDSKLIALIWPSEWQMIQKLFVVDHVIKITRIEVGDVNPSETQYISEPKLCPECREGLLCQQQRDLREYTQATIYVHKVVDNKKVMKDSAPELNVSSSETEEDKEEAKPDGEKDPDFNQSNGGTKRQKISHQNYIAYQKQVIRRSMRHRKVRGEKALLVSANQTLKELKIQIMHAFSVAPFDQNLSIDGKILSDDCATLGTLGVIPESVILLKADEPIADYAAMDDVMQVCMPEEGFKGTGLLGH
Method in brief: as §1

USP5 = target: T4, USP5 (UniProt P45974)
T4 sequence (whole entry): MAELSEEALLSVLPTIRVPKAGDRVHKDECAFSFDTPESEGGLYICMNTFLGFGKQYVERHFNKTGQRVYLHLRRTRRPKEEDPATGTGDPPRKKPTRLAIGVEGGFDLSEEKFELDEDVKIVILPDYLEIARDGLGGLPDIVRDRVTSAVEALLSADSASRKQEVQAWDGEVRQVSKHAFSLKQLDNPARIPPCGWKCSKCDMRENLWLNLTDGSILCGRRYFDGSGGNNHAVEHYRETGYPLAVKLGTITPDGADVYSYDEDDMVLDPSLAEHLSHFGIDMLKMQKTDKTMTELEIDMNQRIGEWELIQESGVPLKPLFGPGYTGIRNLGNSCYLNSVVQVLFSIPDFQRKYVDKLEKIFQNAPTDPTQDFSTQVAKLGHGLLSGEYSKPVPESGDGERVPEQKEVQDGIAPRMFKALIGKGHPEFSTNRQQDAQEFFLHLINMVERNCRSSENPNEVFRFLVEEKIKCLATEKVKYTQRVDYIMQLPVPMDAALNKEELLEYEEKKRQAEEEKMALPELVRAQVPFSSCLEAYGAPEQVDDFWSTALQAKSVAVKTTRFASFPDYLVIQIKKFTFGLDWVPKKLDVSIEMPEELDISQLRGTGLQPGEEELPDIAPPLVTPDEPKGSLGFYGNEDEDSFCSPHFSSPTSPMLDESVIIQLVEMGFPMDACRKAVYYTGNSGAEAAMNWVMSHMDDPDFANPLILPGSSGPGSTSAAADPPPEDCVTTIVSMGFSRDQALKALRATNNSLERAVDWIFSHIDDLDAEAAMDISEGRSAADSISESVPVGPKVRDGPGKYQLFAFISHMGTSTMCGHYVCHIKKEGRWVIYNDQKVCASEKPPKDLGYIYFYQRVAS
Method in brief: as §1

USP54 = USP54 (UniProt Q70EL1)
USP54, sequence (Q70EL1 whole entry): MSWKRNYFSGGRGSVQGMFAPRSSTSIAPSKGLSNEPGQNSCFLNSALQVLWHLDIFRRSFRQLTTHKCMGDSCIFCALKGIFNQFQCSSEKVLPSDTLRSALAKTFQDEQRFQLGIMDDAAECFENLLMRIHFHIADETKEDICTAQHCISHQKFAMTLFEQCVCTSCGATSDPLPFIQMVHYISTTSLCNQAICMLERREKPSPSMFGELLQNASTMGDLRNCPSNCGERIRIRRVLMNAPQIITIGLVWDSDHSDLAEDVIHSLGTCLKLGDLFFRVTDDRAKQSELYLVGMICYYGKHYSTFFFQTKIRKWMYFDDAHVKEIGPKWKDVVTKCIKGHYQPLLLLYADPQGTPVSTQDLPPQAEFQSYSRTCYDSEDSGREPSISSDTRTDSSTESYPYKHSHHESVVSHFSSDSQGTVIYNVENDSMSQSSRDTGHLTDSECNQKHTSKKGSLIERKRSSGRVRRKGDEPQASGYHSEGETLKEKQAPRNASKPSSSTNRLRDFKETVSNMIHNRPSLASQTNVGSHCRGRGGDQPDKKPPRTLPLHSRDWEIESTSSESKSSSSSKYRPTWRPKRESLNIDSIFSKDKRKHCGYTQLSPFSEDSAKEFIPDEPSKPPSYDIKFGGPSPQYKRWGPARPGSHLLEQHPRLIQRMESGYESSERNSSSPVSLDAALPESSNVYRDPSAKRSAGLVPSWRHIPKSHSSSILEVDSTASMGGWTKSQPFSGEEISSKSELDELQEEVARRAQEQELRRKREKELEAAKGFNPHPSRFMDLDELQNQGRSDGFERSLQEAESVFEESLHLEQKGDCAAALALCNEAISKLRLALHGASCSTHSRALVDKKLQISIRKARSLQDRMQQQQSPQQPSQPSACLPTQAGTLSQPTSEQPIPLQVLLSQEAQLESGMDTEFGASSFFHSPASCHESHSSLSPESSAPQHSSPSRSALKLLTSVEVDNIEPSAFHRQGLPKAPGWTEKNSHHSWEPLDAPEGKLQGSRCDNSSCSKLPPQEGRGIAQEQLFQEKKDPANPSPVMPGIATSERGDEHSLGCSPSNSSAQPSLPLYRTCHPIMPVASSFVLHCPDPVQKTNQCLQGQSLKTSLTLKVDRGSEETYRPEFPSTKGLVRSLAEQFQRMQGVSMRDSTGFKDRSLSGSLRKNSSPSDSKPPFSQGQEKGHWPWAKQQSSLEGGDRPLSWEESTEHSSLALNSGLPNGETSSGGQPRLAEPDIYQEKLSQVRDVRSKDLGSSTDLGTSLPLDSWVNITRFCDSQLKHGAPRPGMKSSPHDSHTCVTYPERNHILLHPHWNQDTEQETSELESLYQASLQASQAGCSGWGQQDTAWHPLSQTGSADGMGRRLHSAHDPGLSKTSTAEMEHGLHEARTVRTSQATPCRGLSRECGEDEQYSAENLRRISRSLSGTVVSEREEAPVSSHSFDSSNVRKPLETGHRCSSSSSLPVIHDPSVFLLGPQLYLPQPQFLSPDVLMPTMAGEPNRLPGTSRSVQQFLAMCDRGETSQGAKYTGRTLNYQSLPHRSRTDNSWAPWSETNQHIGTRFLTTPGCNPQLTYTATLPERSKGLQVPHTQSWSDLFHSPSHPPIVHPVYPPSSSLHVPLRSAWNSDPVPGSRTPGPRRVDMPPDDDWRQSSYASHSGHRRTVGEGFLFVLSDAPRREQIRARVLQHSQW
Method in brief: as §1

USP7 = USP7 (UniProt Q93009)
Method in brief: as §1

USP8 = target: T5, USP8 (UniProt P40818)
T5 sequence (whole entry): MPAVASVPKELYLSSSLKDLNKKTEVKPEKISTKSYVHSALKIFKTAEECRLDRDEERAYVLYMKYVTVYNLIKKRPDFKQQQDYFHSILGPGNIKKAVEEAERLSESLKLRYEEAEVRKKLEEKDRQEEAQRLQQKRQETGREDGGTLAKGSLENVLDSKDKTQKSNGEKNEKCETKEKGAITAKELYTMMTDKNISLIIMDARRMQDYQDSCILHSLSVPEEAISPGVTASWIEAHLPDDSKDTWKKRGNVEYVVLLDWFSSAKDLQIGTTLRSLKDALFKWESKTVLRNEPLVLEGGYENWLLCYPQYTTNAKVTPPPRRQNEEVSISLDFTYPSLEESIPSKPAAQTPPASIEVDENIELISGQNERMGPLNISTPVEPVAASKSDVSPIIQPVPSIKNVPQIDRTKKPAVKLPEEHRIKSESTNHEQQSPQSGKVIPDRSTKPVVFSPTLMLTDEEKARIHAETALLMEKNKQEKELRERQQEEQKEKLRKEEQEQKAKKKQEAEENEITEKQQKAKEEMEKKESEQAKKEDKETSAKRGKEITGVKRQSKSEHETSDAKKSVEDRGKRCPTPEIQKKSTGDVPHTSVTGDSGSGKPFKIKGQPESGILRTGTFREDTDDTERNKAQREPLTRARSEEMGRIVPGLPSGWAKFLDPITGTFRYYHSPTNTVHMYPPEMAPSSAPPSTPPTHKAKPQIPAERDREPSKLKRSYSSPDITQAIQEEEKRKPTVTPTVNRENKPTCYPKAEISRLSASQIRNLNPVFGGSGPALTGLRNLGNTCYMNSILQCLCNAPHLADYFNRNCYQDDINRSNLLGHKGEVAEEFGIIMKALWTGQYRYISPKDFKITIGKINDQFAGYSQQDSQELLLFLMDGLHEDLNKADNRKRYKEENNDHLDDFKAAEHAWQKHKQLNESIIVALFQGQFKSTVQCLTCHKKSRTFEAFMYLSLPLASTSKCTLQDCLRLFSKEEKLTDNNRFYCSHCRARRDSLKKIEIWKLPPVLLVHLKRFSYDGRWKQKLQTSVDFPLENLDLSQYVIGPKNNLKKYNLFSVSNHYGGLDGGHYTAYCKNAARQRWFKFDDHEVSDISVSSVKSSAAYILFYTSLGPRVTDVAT
Method in brief: as §1

USP9X = USP9X (UniProt Q93008)
USP9X, sequence (Q93008 whole entry): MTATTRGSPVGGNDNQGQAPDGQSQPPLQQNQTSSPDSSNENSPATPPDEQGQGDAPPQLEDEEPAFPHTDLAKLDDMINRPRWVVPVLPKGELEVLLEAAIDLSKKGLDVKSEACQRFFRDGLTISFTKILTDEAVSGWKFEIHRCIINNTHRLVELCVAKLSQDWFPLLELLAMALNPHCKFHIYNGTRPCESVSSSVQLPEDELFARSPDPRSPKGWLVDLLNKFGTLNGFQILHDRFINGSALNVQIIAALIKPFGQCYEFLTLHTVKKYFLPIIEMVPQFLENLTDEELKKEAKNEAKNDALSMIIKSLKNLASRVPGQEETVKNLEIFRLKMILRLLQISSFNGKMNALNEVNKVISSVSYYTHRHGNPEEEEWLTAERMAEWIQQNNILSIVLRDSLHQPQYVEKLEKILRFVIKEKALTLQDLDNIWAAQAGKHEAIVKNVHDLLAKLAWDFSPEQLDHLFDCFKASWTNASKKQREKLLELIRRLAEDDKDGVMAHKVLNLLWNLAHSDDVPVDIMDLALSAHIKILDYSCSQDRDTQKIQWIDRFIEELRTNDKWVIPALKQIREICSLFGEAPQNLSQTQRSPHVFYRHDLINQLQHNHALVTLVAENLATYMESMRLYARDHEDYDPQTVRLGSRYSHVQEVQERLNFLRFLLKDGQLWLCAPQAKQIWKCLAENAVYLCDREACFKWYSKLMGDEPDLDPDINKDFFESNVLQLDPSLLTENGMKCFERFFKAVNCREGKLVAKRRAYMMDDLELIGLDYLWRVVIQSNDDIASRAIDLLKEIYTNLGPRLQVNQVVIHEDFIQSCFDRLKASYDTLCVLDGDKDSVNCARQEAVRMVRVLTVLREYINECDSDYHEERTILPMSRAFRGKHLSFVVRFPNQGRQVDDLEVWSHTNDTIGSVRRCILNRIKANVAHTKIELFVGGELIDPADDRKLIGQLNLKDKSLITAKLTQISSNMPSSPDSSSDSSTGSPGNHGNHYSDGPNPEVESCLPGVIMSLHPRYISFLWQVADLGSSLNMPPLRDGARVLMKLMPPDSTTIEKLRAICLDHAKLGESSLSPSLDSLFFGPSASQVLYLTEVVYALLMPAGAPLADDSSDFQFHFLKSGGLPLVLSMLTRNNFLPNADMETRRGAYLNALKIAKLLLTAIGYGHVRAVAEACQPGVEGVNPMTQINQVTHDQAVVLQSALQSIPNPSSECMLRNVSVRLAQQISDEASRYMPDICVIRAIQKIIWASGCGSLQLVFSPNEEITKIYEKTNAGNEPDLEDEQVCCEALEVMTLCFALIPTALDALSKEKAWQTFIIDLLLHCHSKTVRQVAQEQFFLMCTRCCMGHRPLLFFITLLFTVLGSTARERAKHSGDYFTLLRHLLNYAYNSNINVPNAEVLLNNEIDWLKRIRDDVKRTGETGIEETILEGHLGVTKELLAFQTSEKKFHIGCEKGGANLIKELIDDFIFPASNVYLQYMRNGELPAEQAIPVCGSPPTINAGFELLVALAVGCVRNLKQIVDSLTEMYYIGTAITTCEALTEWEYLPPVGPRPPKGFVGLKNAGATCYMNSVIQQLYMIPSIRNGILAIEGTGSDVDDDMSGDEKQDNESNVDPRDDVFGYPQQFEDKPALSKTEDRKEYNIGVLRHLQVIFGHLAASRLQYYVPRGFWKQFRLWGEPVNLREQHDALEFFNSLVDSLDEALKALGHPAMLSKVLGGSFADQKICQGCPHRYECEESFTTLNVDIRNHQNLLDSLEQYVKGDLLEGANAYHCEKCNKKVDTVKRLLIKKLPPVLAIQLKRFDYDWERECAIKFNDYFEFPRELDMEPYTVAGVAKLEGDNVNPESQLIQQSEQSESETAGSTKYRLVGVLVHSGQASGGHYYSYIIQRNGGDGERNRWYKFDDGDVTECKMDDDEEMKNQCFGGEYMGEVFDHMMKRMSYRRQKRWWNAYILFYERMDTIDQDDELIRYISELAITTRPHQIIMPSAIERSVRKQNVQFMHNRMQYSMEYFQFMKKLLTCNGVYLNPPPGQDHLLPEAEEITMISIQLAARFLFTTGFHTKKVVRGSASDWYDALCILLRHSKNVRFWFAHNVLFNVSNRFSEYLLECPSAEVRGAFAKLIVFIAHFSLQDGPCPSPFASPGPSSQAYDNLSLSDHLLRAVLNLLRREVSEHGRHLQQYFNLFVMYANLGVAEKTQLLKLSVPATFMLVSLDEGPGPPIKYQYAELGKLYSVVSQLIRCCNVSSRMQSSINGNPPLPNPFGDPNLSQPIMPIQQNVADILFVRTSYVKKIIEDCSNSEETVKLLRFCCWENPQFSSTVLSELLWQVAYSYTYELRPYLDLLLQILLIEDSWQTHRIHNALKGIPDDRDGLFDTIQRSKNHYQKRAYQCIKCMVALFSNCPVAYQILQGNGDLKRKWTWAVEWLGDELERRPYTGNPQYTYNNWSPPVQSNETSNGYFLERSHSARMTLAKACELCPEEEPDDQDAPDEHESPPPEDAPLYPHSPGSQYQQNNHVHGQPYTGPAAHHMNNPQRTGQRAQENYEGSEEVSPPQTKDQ
Method in brief: as §1

UniProt O00487 = target: UniProt O00487
UniProt O00487, sequence (O00487 whole entry): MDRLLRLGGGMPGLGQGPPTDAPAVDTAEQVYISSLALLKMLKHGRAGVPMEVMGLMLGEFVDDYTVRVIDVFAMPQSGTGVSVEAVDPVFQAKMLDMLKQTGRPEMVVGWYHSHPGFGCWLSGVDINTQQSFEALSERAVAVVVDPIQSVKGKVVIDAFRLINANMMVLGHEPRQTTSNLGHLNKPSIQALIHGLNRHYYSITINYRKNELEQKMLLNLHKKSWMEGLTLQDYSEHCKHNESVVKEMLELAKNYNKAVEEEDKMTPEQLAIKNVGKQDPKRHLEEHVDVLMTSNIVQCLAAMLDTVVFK
Method in brief: as §1

Measured: log2 ratio of Biotin-Ahx-Ub-VS probe labelling

CC(NC(=O)CCl)c1csc(-c2ccccc2)n1.Cl (stereo not given)
inactive: USP42 -0.201 | USP46 -0.41 | USP47 0.0356 | USP48 -0.587 | USP5 -0.0456 | USP54 0.348 | USP7 -0.457 | USP8 -0.318 | USP9X -0.619 | UniProt O00487 -0.213
